From PubChem
tim10-1 inh = growth inhibitors of tim10-1 mutant yeast; actives 2.2% (n = 330,000); inhibition, % at 20 µM; AID 463190; S. cerevisiae tim10-1 ts strain growth, BacTiter-Glo, 24 h;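 active means inhibition of at least 40%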;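 further: mutant grown at 25 °C; 0% = DMSO wells with yeast and 100% = wells holding no yeast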
tim23-1 inh = tim23-1 yeast growth inhibition; S. cerevisiae tim23-1 growth, BacTiter-Glo luminescence, 24 h; inhibition, % at 20 µM; actives 1.3% (n = 330,000); AID 463212;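 active means growth inhibition of the mutant yeast at or above 50%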;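 further: temperature-sensitive mutant grown at 25 °C; plate controls were DMSO-treated mutant yeast for no effect and medium wells lacking yeast for full effect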
MPTP block = blocks calcium-induced mitochondrial swelling. isolated mouse mitochondria, Ca2+ swelling absorbance, 30 min. inhibition, % at 10 µM. actives 1.4% (n = 360,000);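 active means inhibition of 50% or more, scaled per plate between neutral and stimulator controls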;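 further: 0% = DMSO wells given calcium and 100% = 1 mM EGTA wells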
TIM10 inh = TIM10 yeast growth inhibition; actives 1.4% (n = 330,000); inhibition, % at 10 µM; AID 463195; S. cerevisiae TIM10 strain growth, BacTiter-Glo luminescence, 24 h;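 active means inhibition of 40% or more at the single tested concentration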;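 further: wild-type TIM10 isogenic control strain grown at permissive 25 °C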
Mdm2-MdmX inh = disrupts the human Mdm2-MdmX interaction | actives 3% (n = 330,000) | SaOS-2 split-luciferase Mdm2/MdmX complementation, luminescence | inhibition, % at 8 µM | AID 485346;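 active means inhibition of at least 50% at 8 µM in the primary screen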
Target sequence (O15151 whole entry, looked up): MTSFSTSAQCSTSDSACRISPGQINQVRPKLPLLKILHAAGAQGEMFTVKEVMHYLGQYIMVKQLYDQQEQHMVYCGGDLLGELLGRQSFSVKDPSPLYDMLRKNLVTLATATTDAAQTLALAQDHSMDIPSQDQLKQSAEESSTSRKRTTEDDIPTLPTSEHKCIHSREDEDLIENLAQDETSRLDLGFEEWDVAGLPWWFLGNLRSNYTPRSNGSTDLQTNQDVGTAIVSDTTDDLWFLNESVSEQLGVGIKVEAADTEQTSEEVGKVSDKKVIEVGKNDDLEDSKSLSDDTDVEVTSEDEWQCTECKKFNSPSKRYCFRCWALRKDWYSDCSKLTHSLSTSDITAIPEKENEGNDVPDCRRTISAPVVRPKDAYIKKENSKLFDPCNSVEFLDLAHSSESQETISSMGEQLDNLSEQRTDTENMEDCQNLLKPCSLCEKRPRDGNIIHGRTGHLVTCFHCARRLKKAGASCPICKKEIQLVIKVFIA
Target sequence (Q00987 whole entry, looked up): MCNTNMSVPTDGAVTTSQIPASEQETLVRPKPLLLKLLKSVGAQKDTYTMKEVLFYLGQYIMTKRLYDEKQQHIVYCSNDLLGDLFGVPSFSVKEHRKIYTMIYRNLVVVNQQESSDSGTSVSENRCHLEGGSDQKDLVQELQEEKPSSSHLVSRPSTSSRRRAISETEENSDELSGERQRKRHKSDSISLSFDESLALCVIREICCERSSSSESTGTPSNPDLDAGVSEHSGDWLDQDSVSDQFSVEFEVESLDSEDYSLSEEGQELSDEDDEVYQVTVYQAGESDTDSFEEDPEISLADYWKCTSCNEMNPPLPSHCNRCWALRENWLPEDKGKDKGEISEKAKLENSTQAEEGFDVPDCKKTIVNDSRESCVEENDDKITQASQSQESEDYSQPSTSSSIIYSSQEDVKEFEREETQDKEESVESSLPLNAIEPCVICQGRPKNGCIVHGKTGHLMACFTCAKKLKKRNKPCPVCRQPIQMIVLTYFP
TIM10 conf = confirmation of TIM10 yeast growth inhibitors; shares compounds with TIM10 inh; inhibition, % at 10 µM; S. cerevisiae tim10 strain growth, BacTiter-Glo luminescence, 24 h; actives 63% (n = 4,600);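 active means inhibition of yeast growth at or above a set limit in either of two replicates at 10 µM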;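 further: this counterscreen used the strain with wild-type TIM10; 0% = yeast with DMSO and 100% = medium wells lacking yeast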
tim23-1 confirm = tim23-1 yeast growth inhibition, confirmed | shares compounds with tim23-1 inh | S. cerevisiae tim23-1 growth, BacTiter-Glo luminescence, 24 h | inhibition, % at 20 µM | actives 83% (n = 4,400) | AID 463218;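 active means inhibition above about 39% in either of two replicate wells at 20 µM, limit read from the data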;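 further: temperature-sensitive tim23-1 mutant grown at 25 °C; 0% = DMSO wells with yeast and 100% = medium wells without yeast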
* = called active by the depositor; / = no result shown. Sampled rows, rich in hits. Any-hit rate of the full collection: about 6.3%.

SMILES | tim10-1 inh | tim23-1 inh | MPTP block | TIM10 inh | Mdm2-MdmX inh | TIM10 conf | tim23-1 confirm
CC1(C)CCC[C@]2(C)C(CS(=O)c3ccccc3)=C(C=O)CC[C@@H]12 (stereo partly specified) | 29 | 67* | 11 | 49* | 11 | 47* | 55*
Cn1c(SCC(=O)N/N=C/c2ccc([N+](=O)[O-])s2)nnc1-c1ccc(Cl)cc1 | 23 | 62* | -4 | 81* | 4 | -23 | 65*
CC(=O)c1ccc(OC2(C)CCN(CCOc3ccc(C)cc3)C2)cc1 (stereo unspecified) | / | / | 0 | / | / | / | /
Cn1c(/C(C#N)=C/c2ccncc2)nc2ccccc21 | 35 | 68* | -1 | 46* | 18 | 19 | 63*
CC1=CC(C)(C)N(C(=O)CN2C(=O)c3ccccc3C2=O)c2ccc(C)cc21 | 40 | 60* | 0 | 44* | 10 | 50* | 59*
COc1ccccc1C(=O)Oc1ccccc1C(=O)Nc1ccccc1 | 7 | 49 | 3 | 41* | 2 | 31 | /
COc1cccc(NC(=O)c2cccs2)c1 | 27 | 51* | -1 | 66* | -22 | 56* | 75*
Cn1c(CSc2nc3ccc(Br)cc3[nH]2)nc2ccccc21 | 29 | 61* | 3 | 41* | 25 | 28 | 57*
O=C(Nc1ccc(Cl)cc1)c1ccc2ncsc2c1 | 3 | -3 | 2 | 9 | -54 | / | /
O=C1/C(=C/c2cccs2)Cc2ccccc21 | 20 | 51* | 1 | 48* | -8 | -48 | 70*
OC[C@H]1O[C@@H](c2nc(-c3ccc4[nH]ccc4c3)no2)[C@H](O)[C@@H](O)[C@H]1O | / | / | 0 | / | / | / | /
CN1/C(=C\C(=O)CSc2cccc[n+]2[O-])C(C)(C)c2ccccc21 | 32 | 65* | 0 | 41* | 8 | -6 | 78*
CC(=O)n1c(-c2ccccc2)c(CO)c2ccccc21 | 7 | 15 | -1 | 13 | -5 | / | /
Cc1nc2ccc(NC(=O)c3cccs3)cc2s1 | 18 | 48 | -1 | 46* | -56 | 27 | /
COc1ccc(NS(=O)(=O)c2cc(C(=O)O)ccc2C)cc1 | -4 | 2 | 0 | 3 | 25 | / | /
CC1=C(C(=O)N2CCCCCC2)CC(CC(=O)NCCc2ccccn2)C(=O)N1CCCN1CCCC1=O (stereo unspecified) | / | / | 1 | / | / | / | /
Cc1ccc(-n2c(-c3ccc(Cl)cc3)n[nH]c2=S)c(C)c1 | 24 | 55* | 0 | 47* | 4 | 49* | 42*
O=c1oc(-c2cccs2)nc2c1cnn2-c1ccccc1 | 38 | 51* | 0 | 47* | 5 | 34* | 47*
Oc1c(C=Nc2ccccc2)sc2ccccc12 | 33 | 66* | 0 | 40* | 9 | 45* | 62*
CCn1c(N2CCN(S(=O)(=O)c3ccc(F)cc3)CC2)nc2ccccc21 | 23 | 40 | 0 | 17 | 11 | / | /
N/C(Cc1ccc([N+](=O)[O-])cc1)=N\OC(=O)c1ccc(Br)cc1 | 24 | 83* | 1 | 92* | 13 | 94* | 32
NC(c1csc(Nc2ccc(C(=O)NCCCO)cn2)n1)c1ccccc1Cl (stereo unspecified) | / | / | 0 | / | / | / | /
Cc1cccc(C)c1NC(=O)C1(C)CSCC(=O)N1CCc1ccc(O)cc1 (stereo unspecified) | / | / | -1 | / | / | / | /
COc1ccc(S(=O)(=O)N2CCN(Cc3ccc(Cl)cc3)CC2)cc1 | 28 | 58* | 2 | 42* | -3 | 40* | 50*
Nc1ccc(C23CC4CC(CC(O)(C4)C2)C3)cc1 | 15 | 17 | -1 | 4 | 12 | / | /
SMILES | tim10-1 inh | tim23-1 inh | MPTP block | TIM10 inh | Mdm2-MdmX inh | TIM10 conf | tim23-1 confirm
CN(C(=O)COC(=O)c1cc2ccccc2cc1O)c1ccccc1 | 25 | 62* | -1 | 40* | -14 | 47* | 48*
O=C(CCc1ccccc1)NNC(=O)Nc1ccc(Br)cc1 | -7 | 1 | 40 | -3 | -11 | / | /
CCCCOc1ccc(-c2csc(N)n2)cc1[N+](=O)[O-] | 23 | 53* | 2 | 43* | -139 | -2 | 63*
CCOC(=O)Cn1c2c(c(=N)c3c1CCC3)CCC2 | 6 | 4 | 1 | -10 | 2 | / | /
CCc1oc2ccccc2c1C(=O)CCN1CCCCC1 | 33 | 52* | -2 | 57* | 10 | 41* | -121
Cc1cccc(NC(=O)CSc2nc3nc4c(cc3c(=O)n2-c2ccccc2)CCCC4)c1 | 29 | 17 | 1 | 15 | 0 | / | /
Cc1cccc(OCCCCCNCCO)c1 | 3 | 5 | 1 | -15 | -11 | / | /
Cc1cccc(NC(=O)c2ccc(N3CCOCC3)c([N+](=O)[O-])c2)n1 | 11 | -2 | 1 | 9 | -17 | / | /
O=C(NC(=S)NCc1ccccc1Cl)c1cccs1 | 16 | 67* | -1 | 46* | 19 | 51* | 52*
Cc1ccc([N+](=O)[O-])cc1CN1CCN(c2ncc(Cc3ccccc3)cn2)CC1 | / | / | 2 | / | / | / | /
Cc1cc2n(n1)C(c1ccc(N(C)C)cc1)Nc1ccccc1-2 (stereo unspecified) | 34 | 55* | 4 | 40* | -53 | 34* | 64*
COc1cccc(NC(=O)N(C)C[C@H]2Oc3ncc(Br)cc3C(=O)N([C@H](C)CO)C[C@H]2C)c1 | / | / | -3 | / | / | / | /
Cc1ccc(C(=O)Nc2cccc(Oc3ccccc3)c2)o1 | 20 | 58* | -6 | 50* | -23 | 56* | 77*
CCOC(=O)CSC1=NC(=O)/C(=C\c2ccc(Cl)cc2)S1 | 38 | 71* | 41 | 50* | 23 | 58* | 45*
O=C(NCc1ccccc1)C(c1ccc(C(F)(F)F)cc1)n1c(=O)c(-c2ccco2)nc2ccccc21 (stereo unspecified) | / | / | -1 | / | / | / | /
O=C1C=CC2C(c3ccc4c(c3)OCO4)CC1N2Cc1ccccc1 (stereo unspecified) | 23 | 58* | 0 | 44* | 28 | 51* | 47*
O=C(Nc1ccc2nn(-c3ccccc3)nc2c1)c1cccs1 | 30 | 54* | 5 | 53* | -28 | 54* | 65*
CC1CCN(S(=O)(=O)c2ccc(NC(=O)c3ccco3)cc2)CC1 | 36 | 21 | 0 | 17 | 20 | / | /
COc1ccc(C(=O)NN)cc1COc1ccc(Br)cc1 | 31 | 61* | 0 | 47* | 28 | 40* | 43*
CCOc1ccc(CCNC(=O)Cn2ncn3nc(-c4ccc(OC)cc4)cc3c2=O)cc1 | -5 | -9 | 0 | -43 | 28 | / | /
CCOC(=O)/C(=C\c1ccc(OC)c(OC)c1)C(=O)c1cccnc1 | 35 | 59* | 0 | 50* | -30 | 48* | 56*
CCCCn1c(N)c(N(CCOC)C(=O)CCN2C(=O)C3CC=CCC3C2=O)c(=O)[nH]c1=O (stereo unspecified) | / | / | 0 | / | / | / | /
COc1ccc(NC(=O)C2(C)CCN2C(=O)CC2CCCC2)cc1OC (stereo unspecified) | / | / | 0 | / | / | / | /
O=C(Nc1ccc(N2CCCC2)c(Cl)c1)c1cccs1 | 28 | 50* | 5 | 45* | -345 | 34* | 55*
CC(C)(C)c1cc(C(C)(C)C)cc(S(=O)(=O)CCc2ccccn2)c1 | 31 | 59* | 2 | 51* | -16 | 57* | 54*
